Screening results (PubChem)
Sampled rows, rich in hits. Any-hit rate of the full collection: about 10%.
CtBP-E1A inh – blocks the CtBP interaction with E1A; AlphaScreen GST-E1A/His-CtBP binding, 1536-well; hits give low values; activity change, % (no concentration beside the values); actives 0.49% (n = 340,000); in the data active = activity change below about -65%; inconclusive = mostly about -30% to -63%; also: % is scaled to controls: 0 for no effect and ±100 for the full control effect
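In 5 uL wells, 23 nL compound meets equimolar GST-E1A and His-CtBP (5X stock 125 nM each) for 2 h, 37 °C. Beads (5X, 50 ug/mL) then 1 h, 37 °C, dark.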
JMJD2A Tudor – blocks the human JMJD2A Tudor domain. AID 504339. AlphaScreen JMJD2A-Tudor / H3K4me3 peptide binding. Potency, µM (top dose mostly 114 µM), for inactives: top-dose activity change, negative = inhibition, most hits filed as inhibitors. actives 4.4% (n = 390,000). O75164; also: potency is read from the fitted curve at half-maximal effect; % is scaled to controls: 0 for no effect and ±100 for the full control effect; nearly all actives have a fitted effect of over 50% in size
G9a block – blocks human histone lysine methyltransferase G9a; Q96KQ7; G9a H3K9 monomethylation, AlphaScreen, 2 h; Potency, µM (titrated, usually from 102 µM), for inactives: top-dose activity, negative = inhibition, actives largely listed as inhibitors; actives 8.8% (n = 350,000); also: potency is read from the fitted curve at half-maximal effect; % is scaled to controls: 0 for no effect and ±100 for the full control effect; nearly all actives have a fitted effect of over 75% in size
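G9a (20 nM) preincubated 15 min RT with compounds, then 500 nM biotinylated H3K9 peptide and 20 uM SAM added; 2 h RT reaction. Monomethyl-H3K9 product detected by AlphaScreen with anti-H3K9me1 antibody, streptavidin donor and anti-rabbit IgG acceptor beads.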
Six1-Eya2 inh – inhibitors of human Six1/Eya2 interaction | Q15475+O00167 | AlphaScreen GST-Six1/His-Eya2 binding, biochemical; hits give low values | activity change, % (no concentration beside the values) | actives 0.56% (n = 360,000); in the data active = activity change below about -65%; inconclusive = mostly about -30% to -63%; also: % is scaled to controls: 0 for no effect and ±100 for the full control effect
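AlphaScreen luminescence read after one hour at 37 °C in darkness. Pin-transferred compounds met GST-Six1 and His-Eya2 protein (5X stock 250 nM/500 nM) plus glutathione donor and Ni-chelate acceptor beads (5X, 50 ug/mL).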
BAZ2B block – inhibitors of human BAZ2B bromodomain. Q9UIF8. AlphaScreen BAZ2B-H3K14Ac peptide displacement. Potency, µM (highest dose often 114 µM), for the others: top-dose activity change, negative = inhibition, hits mostly inhibitors. actives 4.4% (n = 360,000). AID 504333; also: potency is read from the fitted curve at half-maximal effect; % is scaled to controls: 0 for no effect and ±100 for the full control effect; nearly all actives have a fitted effect of over 60% in size
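AlphaScreen luminescence quantifies BAZ2B engagement of H3K14Ac peptide; the protein and biotinylated peptide are both at 50 nM final, buffer PBS pH 7.4 with 0.01% Tween-20, all steps at room temperature.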
HP1b binding inh – blocks HP1-beta chromodomain binding to methylated histone tails | P83916 | AlphaScreen HP1-beta / biotin-H3K9me3 peptide binding | Potency, µM (titrated, usually from 114 µM), inactives show at the top dose activity change, negative = inhibition, most hits filed as inhibitors | actives 0.56% (n = 390,000); also: potency is read from the fitted curve at half-maximal effect; nearly all actives have a fitted effect of over 70% in size
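AlphaScreen: HP1-beta (50 nM) preformed 30 min with biotin-H3(1-18)K9me3 peptide (50 nM) in PBS pH 7.4, 0.01% Tween-20. Compound added for 30 min at RT, then streptavidin donor/nickel chelate acceptor beads (10 ug/mL) for 30 min.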
An asterisk follows results filed as active; ? = inconclusive; . = no result given; ! = a repeat was not active; [ ] = another dose, or the depositor's remark. Unless noted, calls follow the shape of the dose curve; as a rule, active = well fitted inhibition curve with a large enough effect; inconclusive = small, poorly fitted or top-dose-only effect; inactive = no such curve, though single readings can be large or run the other way.

SMILES	CtBP-E1A inh	JMJD2A Tudor	G9a block	Six1-Eya2 inh	BAZ2B block	HP1b binding inh
COC(=O)c1sccc1-n1cc2c(c1-c1ccccc1)c(=O)n(C)c(=O)n2C	-11.0	.	.	-17.2	.	.
CC[C@@H]1Cc2[nH][nH]c(=O)c2[C@H](CC(C)C)O1	6.2	.	.	-2.0	.	.
CCn1c(-c2ccccc2)csc1=Nc1ccc(S(=O)(=O)O)cc1	-8.0	-32.4%	17.8µM*	-12.6	-35.4%	-22.0%
O=C(CSc1n[nH]c(-c2ccncc2)n1)Nc1ccccc1	0.0	-9.3%	17.7%	-11.1	-3.9%	12.2%
Cc1c2cnn(CC(=O)Nc3c(F)c(F)cc(F)c3F)c(=O)c2c(C)n1Cc1ccccc1F	6.4	?	?	-18.7	56.2µM*	-15.9%
O=C(Nc1ccc([N+](=O)[O-])cc1Cl)c1cc(Cl)ccc1O	4.7	?	7.94µM*!	0.5	-2.8%	11.3%
COc1cc(C(=O)Nc2ccc(S(=O)(=O)N3CCCCC3)cc2)ccc1OCC(=O)N1CCOCC1	-4.1	-4.5%	.	0.0	.	27.9%
Cc1ccc(Nc2nnc(SCC(=O)c3ccc(Br)s3)s2)c(C)c1	-18.3	-18.2%	11.2µM*	-11.2	-27.0%	10.0%
Cc1cc([N+](=O)[O-])ccc1NC(c1nnc(-c2ccccc2)o1)c1ccccc1F (stereo not given)	.	-24.3%	-8.8%[59 µM]	.	-28.3%	25.0%
O=[N+]([O-])c1cccc(/C=N/n2c(C3CCCCC3)n[nH]c2=S)c1	-13.1	?	1.58µM*	-9.1	10.3%	7.9%
CCCCNC(=S)Nc1ccc2nc(N3CCN(CC)CC3)cc(C)c2c1	-7.5	?	?	10.5	?	12.2%
N#CC1=C(N)C(C#N)(C#N)[C@H](c2c(F)cccc2F)[C@H]2CC3(CC=C12)OCCO3	-7.3	-14.7%	50.1µM*	-14.1	-13.7%	31.3%
CS(=O)(=O)Nc1cccc(NC(=O)c2cccc3c(-c4cccc(C(N)=O)c4)coc23)c1	-71.7*	.	.	?	.	.
O=C(Nc1nc2ccc(Oc3ccccc3)cc2s1)c1cc([N+](=O)[O-])ccc1N1CCOCC1	-27.9	-32.1%	15.8µM*	?	?	-1.0%
O=C(CNS(=O)(=O)c1ccc(Cl)cc1)OCC(=O)N1CCCc2ccccc21	4.7	-9.2%	3.0%	-0.3	-3.2%	34.7%
CC(C)CCSc1nc2c(c(=O)n(C)c(=O)n2C)n1Cc1ccccc1Cl	.	5.5%	-1.5%[59 µM]	.	4.6%	14.7%
COc1ccc(CCNc2nc(C)c(C(C)=O)s2)cc1OC	5.7	?	3.98µM*	5.7	?	?
CCCn1nnnc1NCc1c(Cl)cccc1Cl	1.8	-2.7%	-6.4%	6.2	-2.0%	33.9%
Cc1nc2ccc(NC(=O)/C=C/C(=O)O)cc2nc1C	-17.5	-13.5%[57.1 µM]	-31.0%	-2.4	1.5%	7.5%
Cn1cc(C(=O)c2ccc(Cl)cc2)cc1-c1nc2ccccc2n1C	-5.5	56.2µM*	.	-19.6	?	-16.2%
C=CCc1cccc2cc(C(=O)Nc3ccc(S(=O)(=O)Nc4nnc(CC)s4)cc3)c(=O)oc12	-16.0	28.2µM*	?	6.2	22.4µM*	28.2µM*
COc1cc(/C=N/NC(=O)CN(Cc2ccco2)S(=O)(=O)c2ccccc2)ccc1O	-91.5*	-28.5%	23.7%[59 µM]	-82.4*	-31.3%	1.6%
Cc1ccn2c(-c3csc(NCc4ccco4)n3)c(C)nc2c1	-12.4	100µM*	44.7µM*	-11.5	?	-30.1%
